HCV inh – inhibitors of hepatitis C virus infection; Huh7.5.1 HCVcc-Cre infection, luciferase reporter, 44 h; Potency, µM (titrated, usually from 41.8 µM), usual class: inhibitors; hit rate 3.4% among 340,000; active = well fitted inhibition curve with a large enough effect; inconclusive = small, poorly fitted or top-dose-only effect, or another doubt; inactive = no such curve, though single readings can be large or run the other way
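HCVcc-Cre virus at an moi near 0.5 was added right after compound to cells cultured 4 h from seeding (1,000 cells/well). Luciferase activity was determined 44 h later, 15 min after substrate addition at RT.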
HCMV antiviral – human cytomegalovirus inhibition | HFF cells, HCMV-luciferase reporter, 72 h; stronger effect = lower value | activity change, negative = inhibition, % at 57.5 µM | hit rate 4.5% among 410,000 | AID 1259415; in the data active = activity change below about -60%; inconclusive = no clear call, values can overlap the other calls; inactive = above about -39%
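Luciferase read-out from HCMV-luciferase-infected HFFs (MOI 1 PFU/cell) 72 h post infection at 37C; compounds added after 16 h cell attachment; activity normalized between buffer-only basal and Salinomycin (10uM) inhibitor controls.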
VACV Venus inh – vaccinia inhibition (Venus reporter) | Potency, µM (highest dose often 36.5 µM), most hits filed as inhibitors | AID 720580 | Vaccinia virus Venus reporter expression, fluorescence | hit rate 0.46% among 330,000; calls by dose curve; tested in A549 cells; also: nearly all actives have a fitted effect of over 30% in size
VACV mCherry inh – vaccinia inhibition (mCherry reporter) | AID 720579 | Vaccinia virus mCherry reporter infection, fluorescence | Potency, µM (highest dose often 36.5 µM), usual class: inhibitors | hit rate 0.63% among 310,000; calls by dose curve; tested in A549 cells; also: nearly all actives have a fitted effect of over 35% in size
FMDV inh – foot and mouth disease virus antiviral activity; FMDV antiviral cell-based qHTS; Potency, µM (highest dose often 57.9 µM), most hits filed as inhibitors; hit rate 1.2% among 410,000; calls by dose curve; tested in HEK293T cells; also: read-out not given here; nearly all actives have a fitted effect of over 45% in size
Of the large screens only hits and unclear results are named; the others gave an inactive call; ! = not active in a repeat. Sampled rows, rich in hits. Any-hit rate of the full collection: about 7.3%.

O=S(=O)(c1cccc(Cl)c1)N1CCN(c2nc(-c3cccs3)nc3ccccc23)CC1	none (no result: HCV inh, HCMV antiviral, FMDV inh)
CC(=O)Nc1ccccc1OCC(=O)N(Cc1ccccc1)C(C)C	HCV inh 16µM, HCMV antiviral -77, FMDV inh inconclusive
Cc1cccc(CSC(=N)N)c1	HCMV antiviral -63
CCc1cc(-c2nnn(CCC3COCCO3)c2CC)ccc1-c1cn(Cc2ccccc2)nn1 (stereo unspecified)	HCMV antiviral -83, VACV Venus inh inconclusive, VACV mCherry inh inconclusive, FMDV inh inconclusive (no result: HCV inh)
Cc1nc2ccccc2n1CC(O)COCC1CC=CCC1 (stereo unspecified)	HCV inh 11µM, HCMV antiviral -81, VACV Venus inh inconclusive, FMDV inh inconclusive (no result: VACV mCherry inh)
c1cncc(Nc2c3ccccc3nc3ccccc23)c1	HCV inh inconclusive, HCMV antiviral -86, VACV Venus inh inconclusive
O=C(c1cnn2c(C(F)(F)F)cc(-c3ccc(F)cc3)nc12)N1CCc2ccccc2C1	HCV inh inconclusive, HCMV antiviral -72
O=c1c(Br)c(N2CCCC2)cnn1-c1ccccc1	none
CCCc1cnc2c(c1SCC(=O)Nc1ccc([N+](=O)[O-])cc1)c(=O)n(C)c(=O)n2C	VACV Venus inh inconclusive, FMDV inh 16µM (no result: HCV inh)
CSc1nc(C(=O)N2CCOc3ccc(CN4CCN(Cc5ccccn5)CC4)cc3C2)cs1	none (no result: HCV inh, HCMV antiviral)
O=C1N[C@H](Cc2ccccc2)COC(=O)[C@H](Cc2ccc(F)cc2)CC/C=C/C[C@H]1CC(=O)N(CCO)Cc1ccccc1	HCV inh inconclusive, VACV Venus inh inconclusive
COc1ccc(/C=C/C(=O)c2c(O)c(OC)c3occc3c2OC)cc1OC	none (no result: HCV inh, HCMV antiviral, FMDV inh)
Oc1ccc(Br)cc1/C=N/NC(=S)NCCc1ccccc1	HCV inh 10µM, VACV mCherry inh 1µM
COc1cc(CN2CCc3ccccc3C2)cc([N+](=O)[O-])c1O	none (no result: VACV Venus inh, VACV mCherry inh)
CCN1/C(=C/C=C/C=C/c2sc3ccccc3[n+]2CC)Sc2ccccc21	none (no result: HCMV antiviral, FMDV inh)
Cc1cnc(NC(=O)c2ccc3c(c2)OCCO3)s1	HCMV antiviral -80, FMDV inh 10µM (no result: VACV Venus inh, VACV mCherry inh)
c1cncc(-c2cncnc2NC2CCNCC2)c1	none (no result: HCV inh, HCMV antiviral, VACV Venus inh, VACV mCherry inh)
CCc1nn(CC(=O)NCCCN2CCN(C)CC2)c(=O)c2cc3occc3n12	none
Cc1cc(C(F)(F)F)c(C#N)c(SCC(=O)Nc2nc3ccccc3s2)n1	HCV inh inconclusive, HCMV antiviral -60, FMDV inh inconclusive
COc1cc(/C=C(/C#N)c2nc(-c3cc4ccccc4oc3=O)cs2)cc([N+](=O)[O-])c1O	HCMV antiviral -86.7 (no result: HCV inh, VACV Venus inh, VACV mCherry inh, FMDV inh)
Cc1ccccc1CN1CCN(CC(=O)NCc2ccccc2Cl)C1=O	none (no result: HCV inh)
COc1cccc(Nc2cc3c(cn2)cc(-c2cnn(C)c2)n3C)c1	none (no result: HCV inh, VACV Venus inh, VACV mCherry inh, FMDV inh)
O=C(NCCc1nc2ccccc2n1CCCOc1ccccc1)C1CCCCC1	none (no result: HCV inh, HCMV antiviral, FMDV inh)
c1ccc(CCn2c3ccccc3c3nnc(SCc4ccc5nonc5c4)nc32)cc1	HCV inh inconclusive, HCMV antiviral -81.5, FMDV inh inconclusive
O=C(NCCO)c1ccc(Oc2ccc(C(F)(F)F)cc2[N+](=O)[O-])cc1	none
CC(C)c1onc(C(=O)N2CCN(C(c3ccccc3)c3ccccc3)CC2)c1[N+](=O)[O-]	HCV inh inconclusive, HCMV antiviral -97.6 (no result: VACV Venus inh, VACV mCherry inh)
CCN(C(=O)CSc1nc2ccccc2c2nc(CCn3c(C)nc4ccccc43)nn12)c1cccc(C)c1	none (no result: HCV inh)
Cc1cccc(NC(=O)/C(C#N)=C/c2cn(CC(=O)NCc3ccco3)c3ccccc23)c1	HCV inh inconclusive, HCMV antiviral -63
CCN(C(=O)CSc1ncnc2sc(C)c(C)c12)C1CCS(=O)(=O)C1 (stereo unspecified)	HCV inh inconclusive, FMDV inh inconclusive
CCc1nn2c(-c3ccccc3OC)ccnc2c1-c1ccccc1	HCMV antiviral inconclusive (no result: HCV inh)
CCOC(=O)C1CCCN(CCc2ccccc2)C1 (stereo unspecified)	none (no result: VACV Venus inh, VACV mCherry inh)
CCC(C)C(=O)Nc1nc(C)c(-c2csc(Nc3ccc(Cl)cc3)n2)s1 (stereo unspecified)	HCMV antiviral -90, VACV Venus inh inconclusive, VACV mCherry inh inconclusive
CCCOc1ccc(C(=O)N/N=C/c2c[nH]c3ccc(Br)cc23)cc1	HCV inh 13µM
COc1cc(=O)n2c(c1C(=O)NCc1ccc3c(c1)OCO3)CCN(C(=O)c1ccc(C)cc1)CC2	none (no result: HCV inh, HCMV antiviral)
COc1ccccc1NC(=O)Nc1nc(CC(=O)NCc2c(F)cccc2F)cs1	HCV inh inconclusive
CCOC(=O)c1c(-c2ccccc2)nnn1-c1nc(OCC)nc(N2CCCCC2)n1	HCV inh 6.3µM, HCMV antiviral inconclusive, FMDV inh inconclusive
OC1(c2ccc(Cl)cc2)CCN(Cc2cn[nH]c2-c2ccccc2)CC1	HCV inh inconclusive, HCMV antiviral inconclusive
CCCn1c(NC(=O)c2ccc([N+](=O)[O-])o2)nc2ccccc21	HCV inh inconclusive, HCMV antiviral -63, VACV mCherry inh inconclusive
NC(=S)N=Nc1c(O)[nH]c2ccc(F)cc12	VACV Venus inh 3.5µM, VACV mCherry inh 5µM
COc1c(Cl)cc(-c2noc(C)c2C(=O)NCc2ccccc2)cc1Cl	HCMV antiviral -68
O=c1c(Cl)cc(Cl)nn1-c1ccccc1	HCV inh inconclusive, HCMV antiviral -66, FMDV inh 35µM
COc1ccccc1-n1nc(-c2ccccc2)c2cnc3c(F)cc(F)cc3c21	none (no result: HCV inh)
Cc1cc(C)c(S(=O)(=O)NCCc2cc3ccc(C)cc3[nH]c2=O)c(C)c1	none (no result: HCV inh)
CCOC(=O)C1=CCC(c2ccccc2)N(S(C)(=O)=O)C1 (stereo unspecified)	none (no result: HCV inh, VACV Venus inh, VACV mCherry inh, FMDV inh)
CCOC(=O)Cn1nc(N2CCN(c3ccc(F)cc3)CC2)ccc1=O	none (no result: HCV inh)
COc1ccc(-c2cn(-c3ccc(C)cc3C)c(=O)[nH]2)cc1OC	HCV inh 11.2µM, VACV mCherry inh inconclusive
Cn1nccc1NC(=O)Nc1cccc(Cl)c1Cl	HCMV antiviral inconclusive
Cc1ccc(C)c(NC(=O)CN2C(=O)c3cccc4cccc2c34)c1	VACV Venus inh inconclusive (no result: HCV inh)
CC1=Nc2ccccc2/C1=C/c1c(O)[nH]c(=O)[nH]c1=O	none (no result: VACV Venus inh, VACV mCherry inh)
O=C1C(N2CCOCC2)=C(n2nnc3ccccc32)C(=O)c2ccccc21	HCV inh 7.1µM, HCMV antiviral -100, VACV Venus inh inconclusive, VACV mCherry inh inconclusive, FMDV inh 10µM
CCCn1nc(NC(=O)CC)c2cc3cccc(C)c3nc21	HCV inh inconclusive, HCMV antiviral inconclusive
COc1cccc(N2CCN(c3ncnc4c3[nH]c3ccccc34)CC2C)c1 (stereo unspecified)	HCV inh 10µM, HCMV antiviral -102 (no result: VACV Venus inh, VACV mCherry inh, FMDV inh)
CCOc1ccc(/C=C/c2nc(C#N)c(NC(C)c3ccccc3)o2)cc1 (stereo unspecified)	HCMV antiviral inconclusive (no result: HCV inh)
CCCCCCc1cc2cc(C(=O)NCc3ccccc3)c(=N)oc2cc1O	HCMV antiviral -69 (no result: VACV Venus inh, VACV mCherry inh)
